According to paper PMC12136788:
Residue numbers refer to the chain shown, from its start. Whole data set: some 24,000 sequences, median “enrichment r” near 0.99, cut for the highest 2% near 3.7. Only a selection was taken, and the highest values are over-represented in it overall.

T1: UNK ZnF1-3 (human, UniProt Q9C0B0 31-174)
T1 sequence: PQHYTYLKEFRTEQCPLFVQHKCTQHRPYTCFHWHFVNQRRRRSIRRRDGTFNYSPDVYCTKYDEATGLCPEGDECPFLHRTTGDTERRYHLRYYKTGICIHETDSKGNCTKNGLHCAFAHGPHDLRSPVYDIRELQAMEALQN

B1: chr12:73045124:73045125:+_ENSMUSG00000034574_ENSMUST00000085299|mus_mus|FALSE|FALSE (ssRNA)
RNA: GGGAGUUCUACAGUCCGACGAUCGCCUUGAGAGUUGUUCAUUAGUGCCUUUAUACAGCCAAUGAGGGAGGUGUGUAUCCGAGACUCAGAGGUCUCAUAGUCCAUGGUCUUCAGAAAGUUGAGAAUACAUGACAGGCCAUCCAACAACAGAGGAUUGAGCAUCA
B2: chr16:57473197:57473198:-_ENSG00000005194_ENST00000569370|hu_hu|motif|central (ssRNA)
RNA: GGGAGUUCUACAGUCCGACGAUCGAUCCGGGCGAUUUCAGCCAAAAUCUCAGCACUGUGCAGAGUGGUGCUUCCUGGGACGGAACCUGACAAAAUAAUGUCAAAGCUGGAUUCUUUGUGGGCAGAUUGCAACAGCUGCUUGAUCAACAGAGGAUUGAGCAUCA
B3: chrX:114877694:114877695:+_ENSG00000102024_ENST00000355899|hu_hu|FALSE|FALSE (ssRNA)
RNA: GGGAGUUCUACAGUCCGACGAUCGUUGAGUUUGGGGUUUCCACUGACAACAUCAGCAGGGGUAACAAACUGUCUGCAACCUAAUUUAUCUGCUUGUUGAAGCAUACUCUCAGCUCUCUUCAAAUCAUCUGUUUCAUUGAAACCCAACAGAGGAUUGAGCAUCA
B4: 31603315_31603435_826_3pUTR_ENSMUSG00000024261_ENSMUST00000025110|mouse|control|control (ssRNA)
RNA: GGGAGUUCUACAGUCCGACGAUCUUCCUGAGCACUCUGGUCUUCACUCUGUGCUUCUUCUCUGGUAAGAUUGUCAUUUUGAUGUACGGGUCAGAGGUCAUGGAUUGCUCGUCCAUGGCUGGUAAGCCCUGGGCUUCCUUGAUGCAACAGAGGAUUGAGCAUCA
B5: 171883182_171886102_1035_3pUTR_ENSMUSG00000026675_ENSMUST00000027989|mouse|control|control (ssRNA)
RNA: GGGAGUUCUACAGUCCGACGAUCUUCUGAACGGUGGUCCUGACACGCUUUUCCAGCUCCAGUAAGACCUCAUAGAAUUUUUCAGCAGUGUCUUCAUCUAUGUCCAUCUUUUGGCCCGUGACGUAAUUAGUCCCAAAUCCCGAGCAACAGAGGAUUGAGCAUCA
B6: 82050892_82051012_2182_ncRNA_ENSMUSG00000021134_ENSMUST00000153056|mouse|control|control (ssRNA)
RNA: GGGAGUUCUACAGUCCGACGAUCUUGUUUUGUUUUUUAAAAAAAGGCCCCCAGGGCAAGUUAUUUACAGUUUAAUUGCCACUGUCAACUGAUCUGGACCUGGACCGGGAUCGGGACCUCUGGCGAUCCACAGAUGCUGGAGAUCAACAGAGGAUUGAGCAUCA
B7: chr1:23636438:23636439:-_ENSG00000125944_ENST00000302271|hu_mus|FALSE|FALSE (ssRNA)
RNA: GGGAGUUCUACAGUCCGACGAUCUUUUGUAGGGCAGAUUUCAAAAAGGUGUGGUUAUAACAAUUUAAAAACACAGUUAACCUGCUUCUAGGAAUGCAAAACAUACAGUCAUAGGUUAUCUUCAAUACAAGGAAACUUAAGUCUCAACAGAGGAUUGAGCAUCA
B8: chr18:35731629:35731630:+_ENSMUSG00000037236_ENSMUST00000166793|mus_mus|FALSE|FALSE (ssRNA)
RNA: GGGAGUUCUACAGUCCGACGAUCUUAUAGAUCAAAAAAAAAAAAAAAAGUUUUAAAAGAUGGCCAAAAAGAAAGCUCAAGCUAGAAAGCUAGGUUAACUUUGCUUCAAAAAUGGUAACGCCAAGAAAAAGGAUCAAUAAGGACCAACAGAGGAUUGAGCAUCA
B9: chr13:59234359:59234360:+_ENSMUSG00000055254_ENSMUST00000079828|mus_mus|FALSE|FALSE (ssRNA)
RNA: GGGAGUUCUACAGUCCGACGAUCUAUGUAAAAAAUUGUUUUUGCUUUAUGUUGGUGAUGAAUGGACCAAAAGUUGAUAGAUAGAUAGAUAAAUAAAUAAAUAAAUAAAUAAAUACACAAAUAAAUAACGCCGAAGGGAAAGAACAACAGAGGAUUGAGCAUCA
B10: chr2:115689334:115689335:-_ENSMUSG00000027210_ENSMUST00000074285|mus_hu|FALSE|FALSE (ssRNA)
RNA: GGGAGUUCUACAGUCCGACGAUCCUCUUUGAAGAAGAGUCCCCCAAAAAUAAUAAUAAGAAUUGGCUUAUGAAGCACGAACUAUAAAGAUCUGUUUGAAACUAAAGGACACAUUUAUGGAGGAACAAAGGCCGGGCAUGAAAACAACAGAGGAUUGAGCAUCA
B11: chr14:54894545:54894546:-_ENSG00000100528_ENST00000216416|hu_hu|FALSE|FALSE (ssRNA)
RNA: GGGAGUUCUACAGUCCGACGAUCCAUUUGGUGGCUUUUUGCAUGCACUUAACUGGACCAAUUCUUCUGUGUGUUGUUCUAAGAGCUCACCAAAACAUAGAUCAUGCCAUAUAGGUAGUAAAAAAAUGCUAGAAGAUAAAAAGCCAACAGAGGAUUGAGCAUCA
B12: chr18:35731629:35731630:+_ENSMUSG00000037236_ENSMUST00000166793|mus_mus|motif|central (ssRNA)
RNA: B8 RNA with U82G, A83G
B13: chr16:94651144:94651145:+_ENSMUSG00000040785_ENSMUST00000117648|mus_hu|mus_mus_mus_hu_True|58_98 (ssRNA)
RNA: GGGAGUUCUACAGUCCGACGAUCAUUUUCUUGAAUCAAGUGACCGAUAACAUAGUCCACUGCUUCAUUUAGAAAAUUUUUGCUAGAAAAACAGGUUGUAUAGUCUUCUGUGCUCAAAACUUUCCAAGAAAGCAAUUCUUUGAGCAACAGAGGAUUGAGCAUCA
B14: 151522442_151522562_447_CDS_ENSMUSG00000034021_ENSMUST00000016569|mouse|control|control (ssRNA)
RNA: GGGAGUUCUACAGUCCGACGAUCAUAAAUCCUGAAAAUAUCAGCAAGGCAGCAAGCCACCAGUAAACGAACAUCUUUAUCAGGAUGCUUGAGGAAGAAGUCAGAAGCAAGAUGUAAAGCUAGGUUUAGAUAAAGUUCCUUUUCCAACAGAGGAUUGAGCAUCA
B15: chr13:100200628:100200629:-_ENSMUSG00000052727_ENSMUST00000064762|perfect_dup|FALSE|FALSE (ssRNA)
RNA: GGGAGUUCUACAGUCCGACGAUCGUCACCAGGUGUCUUCCCUCCACUGUCCUUCUCCAGGCCAGGUGUGGACAAAUCUCUAUUCAAGGCUAGAUGGUGUUGCAUUGUAUCGAAUAACACUGAGGCACGGAAGCCAUAGGGCUCCAACAGAGGAUUGAGCAUCA
B16: chr14:78183846:78183847:+_ENSG00000119705_ENST00000557342|hu_hu|hu_hu_hu_mus_False|78_88 (ssRNA)
RNA: GGGAGUUCUACAGUCCGACGAUCUCUCAGAAAUCUUUCUUCAUCAGCAUCAUCAGAUGUUUGCGGAGCCUUUGCUCUUUGAGCUUGAACGUGGAUCUAUGGGAGGGAAAGCACUGUCAGAAAAGGUAAUUUUUUUUUUAAAGACAACAGAGGAUUGAGCAUCA
B17: chr7:127875444:127875445:+_ENSMUSG00000046096_ENSMUST00000060175|mus_hu|FALSE|FALSE (ssRNA)
RNA: GGGAGUUCUACAGUCCGACGAUCAAAGGCAUAUAACAUAUAAAGAAAAUAUUGUAUUGCUCAGGUUUUGGUAAAGAUGUAUUAAUAAUGCUUACAGAUAAAAAUAAUGAAAUUAGUGUUGUAAAUAGCCAAAAUAGCCAGAUACAACAGAGGAUUGAGCAUCA
B18: chr18:51681570:51681571:-_ENSG00000134046_ENST00000256429|hu_hu|FALSE|FALSE (ssRNA)
RNA: GGGAGUUCUACAGUCCGACGAUCGAUAUAUACAUCAAAAAUACAUCUAAAAAGGCAUUGGUUAGUGCUAUUAAAAAGCUCUAUGUGCUCGGGUACAUUUUUUUUCUUACAGGCAAAAGCCAGUGGAAACAUUUUUGUUCAAUUCAACAGAGGAUUGAGCAUCA
B19: chr1:66485654:66485655:+_ENSMUSG00000015222_ENSMUST00000024639|mus_hu|FALSE|FALSE (ssRNA)
RNA: GGGAGUUCUACAGUCCGACGAUCUUUUUAAAUAGAAAAUUGUAACAAUUACUACAGUUUGGGGAUGAGAUUAUUUAUUUUAUGGUUUAUAAAGAAUGAAUAUAACAACUGCUCAGAGCCCACUCCUGCCAAGAGCUCAUGCCUCAACAGAGGAUUGAGCAUCA
B20: chr18:35731629:35731630:+_ENSMUSG00000037236_ENSMUST00000166793|mus_hu|motif|central (ssRNA)
RNA: GGGAGUUCUACAGUCCGACGAUCUAUUUUAUAGAUUAAAAAAAAAAAUUUUUUUAAAGACGGCCAAAAAGAAAGCUCAAACGGGAAAGCUAGGUUAACUUUGCUUCAAAAAUGGUAACGCCAAGAAAAAGGAUCAAUAAGGACCAACAGAGGAUUGAGCAUCA
B21: chr9:74904954:74904955:+_ENSMUSG00000007656_ENSMUST00000169492|mus_hu|FALSE|FALSE (ssRNA)
RNA: GGGAGUUCUACAGUCCGACGAUCCCAAAAGGUAAAUACAGAAGAAAUCAAUACAAUAGAGAUUAUAUUAAAUAAGAGUAACAUACAAAGCUAUAAUUAAGAUGAAGUAAUGAAAGCCAAAACAUUAAAAUUUUAAAACUUGCUCAACAGAGGAUUGAGCAUCA
B22: chr18:35731629:35731630:+_ENSMUSG00000037236_ENSMUST00000166793|mus_hu|FALSE|FALSE (ssRNA)
RNA: B20 RNA with G82U, G83A

target: T1, UNK ZnF1-3; test: nsRBNS (natural sequence RNA bind-n-seq); RBNS binding buffer (assumed for nsRBNS): 25 mM Tris pH 7.5, 150 mM KCl, 3 mM MgCl2, 0.01% Triton X-100, 500 ug/ml BSA, 20 U/ml SUPERase-In, 4 C; UNK is unkempt and MSI1 is Musashi-1; names of the RNAs are library labels; protein concentration not given here; high values mean tight binding

| Binder | binding signal [enrichment R] |
| --- | --- |
| B1 | 0.851 |
| B2 | 1.32 |
| B3 | 0.755 |
| B4 | 0.411 |
| B5 | 0.753 |
| B6 | 1.31 |
| B7 | 1.23 |
| B8 | 7.98 |
| B9 | 5.23 |
| B10 | 2.27 |
| B11 | 1.24 |
| B12 | 8.04 |
| B13 | 0.331 |
| B14 | 1.36 |
| B15 | 1.14 |
| B16 | 1.96 |
| B17 | 5.6 |
| B18 | 0.982 |
| B19 | 3.6 |
| B20 | 5.52 |
| B21 | 3.69 |
| B22 | 4.65 |
